# GDH-TPI counter-1: GDH-TPI coupled enzyme inhibition counter-screen. GDH-TPI coupled enzyme counterscreen, NADH absorbance. inhibition, % at 4.8 µM. AID 588335. hit rate 1.2% among 360,000; in the data active means inhibition above about 30%;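 further: 0% = DMSO wells and 100% = wells lacking the enzyme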
# FBA Mtb inh: Mtb fructose-bisphosphate aldolase inhibition; P9WQA3; purified M. tuberculosis FBA, fluorescence read-out; inhibition, % at 1 µM; hit rate 2.3% among 360,000; AID 588726;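 further: 0% = vehicle and 100% = reference inhibitor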
# Rv3671c inh: inhibitors of M. tuberculosis serine protease Rv3671c; inhibition, % at 5.96 µM; hit rate 0.048% among 320,000; in the data active means inhibition above about 38%;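 further: extracellular domain of Rv3671c used as enzyme; 0% = enzyme with DMSO and 100% = no enzyme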
# Target sequence (P9WHR9 whole entry, looked up, the tested form may be a part): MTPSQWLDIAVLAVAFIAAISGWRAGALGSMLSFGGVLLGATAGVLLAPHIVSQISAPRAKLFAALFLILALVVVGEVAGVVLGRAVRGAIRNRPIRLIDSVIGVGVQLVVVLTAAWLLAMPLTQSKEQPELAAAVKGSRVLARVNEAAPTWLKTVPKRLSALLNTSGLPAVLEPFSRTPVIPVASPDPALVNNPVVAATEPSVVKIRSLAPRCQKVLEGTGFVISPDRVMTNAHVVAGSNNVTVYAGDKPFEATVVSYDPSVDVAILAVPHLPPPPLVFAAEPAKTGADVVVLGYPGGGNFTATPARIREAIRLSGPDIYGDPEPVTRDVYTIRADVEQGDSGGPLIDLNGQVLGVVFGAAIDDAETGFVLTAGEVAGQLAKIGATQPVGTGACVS
# Mtb UGM inh: blocks M. tuberculosis UGM enzyme | inhibition, % at 10 µM | P9WIQ1 | hit rate 0.06% among 320,000 | purified UGM, fluorescence polarization probe displacement; in the data active means inhibition above about 10%, passing the limit was not always enough
# RecA intein inh: inhibitors of M. tuberculosis RecA intein splicing | inhibition, % (test concentration not listed) | P9WHJ3 | hit rate 0.75% among 290,000 | cell-free RecA intein splicing, fluorescence; in the data active means inhibition above about 30%;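 further: 0% = vehicle wells and 100% = reference inhibitor control wells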
# Mtb betalactam: beta-lactam sensitization of Mtb H37Rv | M. tuberculosis H37Rv growth with meropenem, percent inhibition | inhibition, % at 25 µM | hit rate 0.27% among 330,000 | AID 434955; call rule not given here;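 further: growth measured after seven days incubation then overnight dye step; 0% = bacteria only wells and 100% = bacteria with antibiotic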
# Mtb FBA confirm: confirmation of M. tuberculosis fructose-bisphosphate aldolase inhibitors. shares compounds with FBA Mtb inh. inhibition, % at 1 µM. purified M. tuberculosis FBA, fluorescence read-out. hit rate 78% among 5,600;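 further: 0% = vehicle wells and 100% = reference inhibitor wells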
# GDH-TPI counter-2: inhibits GDH-TPI coupling enzymes, flagging Mtb FBA hits. shares compounds with FBA Mtb inh. GDH-TPI coupled enzyme counterscreen, fluorescence. inhibition, % at 1 µM. hit rate 81% among 5,600. AID 652141; in the data active means inhibition above about 10%
# * marks the source's active call; other numbers are inactive results; x = no result given; + = active, no number. Rows were chosen to be rich in hits. Some 4% of all compounds tested hit in one or more screens of this group. Unless noted, no stated cut-off is given here; in the data, active means inhibition above about 27%; inactive means the rest.
SMILES,GDH-TPI counter-1,FBA Mtb inh,Rv3671c inh,Mtb UGM inh,RecA intein inh,Mtb betalactam,Mtb FBA confirm,GDH-TPI counter-2
CC1(C)CC(=O)C=C(c2n[nH]nc2C2CC2)C1,18,3,x,x,x,x,x,x
Cc1cc2nc(N=C(N)N)nc(C)c2cc1C,9,7,x,x,x,x,x,x
Oc1ccc(Cl)cc1CNc1cnc2ccccc2c1,30,34*,6,0,9,96,+,170*
Cc1cccc(CNC(=O)c2ccccc2N)c1,-10,58*,-1,-1,-5,1,137*,102*
CCNC(=O)C1CCCN(C(=O)c2ccccc2)CC1 (stereo not given),-3,1,x,x,x,x,x,x
O=C1NCCCN1C1OC(CO)C(O)C1O (stereo not given),7,-1,x,x,x,x,x,x
O=C(CN1C(=O)NC2(CCc3ccccc32)C1=O)c1ccc(F)cc1 (stereo not given),9,6,-3,2,-2,-16,x,x
COCCNC(=S)N/N=C/c1ccc(N2CCOCC2)cc1,31*,46*,2,-4,-6,-4,+,+
COc1ccc(NC(=O)CN(C)C(=O)c2cc(-c3ccc(Cl)cc3)nc3ccccc23)cc1,7,-2,-11,4,1,3,x,x
Fc1ccc2nc(Nc3nc4cc5c(cc4s3)OCCO5)sc2c1,16,59*,6,-1,-4,61,75*,63*
CCc1cc2ccc(C)cc2nc1SCC(=O)Nc1cc(OC)c(OC)cc1C(=O)O,12,47*,-1,1,-7,1,-11,-9
COc1ccc2c(=O)c3ccccc3oc2c1,12,6,-1,0,0,-2,x,x
O=C(O)CCN1C(=O)c2ccc(NC(=O)c3cccs3)cc2C1=O,16,32*,3,0,1,7,183*,171*
Cc1cc(OC(C)C(=O)NCc2ccncc2)c2c3c(c(=O)oc2c1)CCCC3 (stereo not given),10,71*,-1,2,-1,18,178*,154*
Cn1nc(C(C)(C)C)cc1C(=O)N1CCCCC1c1cc(C(=O)Nc2ccccc2)no1 (stereo not given),-5,-3,x,x,x,x,x,x
COc1ccc(C2Nc3ccccc3C(=O)N2Cc2ccccc2)cc1 (stereo not given),4,39*,3,-2,x,-2,167*,135*
COc1ccc(Cl)cc1C(=O)NNC(=O)c1csc(N2CCOCC2)n1,4,-1,-6,-4,-2,2,x,x
COCCN(CC(=O)Nc1cccc(C)c1C)C(=O)C1(c2ccc(Cl)cc2)CCC1,22,3,-4,1,x,-6,x,x
COc1cccc(C(NC(C)=O)c2nc(-c3cccs3)cs2)c1 (stereo not given),7,-4,x,x,x,x,x,x
O=C(CCc1nc(-c2ccccc2)no1)NCc1ccccc1CN1CCOCC1,-8,0,0,3,x,1,x,x
O=C(O)/C=C/c1ccc([N+](=O)[O-])o1,13,-5,3,-1,x,81,x,x
COc1ccc(CC(NC(C)=O)C(=O)NC2CCN(c3nc(C)cc(C)c3C#N)CC2)cc1OC (stereo not given),-1,31*,2,2,3,2,162*,121*
CCS(=O)(=O)c1nc(S(=O)(=O)c2ccc(Cl)cc2)c(NCCCN2CCOCC2)s1,4,2,9,-5,-6,2,x,x
CC(=O)Oc1ccc(C23c4ccccc4C2(OC(C)=O)c2cc(OC(C)=O)ccc23)cc1 (stereo not given),6,71*,x,x,x,x,98*,85*
COc1ccccc1N1C(=O)c2ccccc2NC1c1ccc(O)cc1 (stereo not given),-7,42*,3,1,0,7,52*,45*
SMILES,GDH-TPI counter-1,FBA Mtb inh,Rv3671c inh,Mtb UGM inh,RecA intein inh,Mtb betalactam,Mtb FBA confirm,GDH-TPI counter-2
O=C(OCC(=O)N1CCCc2ccccc21)c1ccccc1NCCO,-9,99*,2,-1,-6,-9,148*,140*
Cc1ccc(C)c(N2CCN(C(=S)Nc3ccc4nc(N5CCN(C)CC5)cc(C)c4c3)CC2)c1,9,15,5,0,3,97,x,x
C=C(C)CNC(=S)N/N=C/c1ccc(N2CCOCC2)cc1,42*,53*,-4,-3,1,4,53*,52*
COc1ccc(C2CC(C(C)(C)C)=NN2c2ccc(S(N)(=O)=O)cc2)cc1 (stereo not given),12,-1,x,x,x,x,x,x
Cc1ccc(-n2cnnn2)cc1Cl,-2,-3,-1,5,2,7,x,x
COc1ccc2oc(C(=O)OCC(=O)Nc3ccc(C)c(S(=O)(=O)N4CCOCC4)c3)c(C)c2c1,10,25,x,x,x,x,x,x
c1cc(-c2ccc(N3CCOCC3)cc2)n2cnnc2c1,18,92*,x,x,x,x,174*,151*
COc1ccc(C(O)c2ncc(-c3ccccc3OC)[nH]2)cc1F (stereo not given),3,-3,x,x,x,x,x,x
CCc1cc2c(=O)c(-c3cnn(-c4ccccc4)c3)c(C)oc2c(CN2CCCCC2)c1O,22,41*,-8,-1,-1,99,+,+
N#C/C(=C\c1c(Oc2ccccc2F)nc2ccccn2c1=O)C(=O)NC1CCS(=O)(=O)C1 (stereo not given),4,28*,0,-1,-175,-2,106*,84*
O=C(COC(=O)C12CC3CC(CC(C3)C1)C2)NNC(=O)c1ccccc1,5,-2,4,-4,x,-6,x,x
COc1ccc(CCN2C(=O)C(Oc3ccccc3C)C2c2ccc3c(c2)OCO3)cc1 (stereo not given),9,2,-6,-1,-8,-5,x,x
Cc1ccc(S(=O)(=O)N2CCC[C@H]2C(=O)NCc2ccccc2Cl)cc1,2,-1,1,2,x,-2,x,x
COc1ccc(-c2cc3nc(NCCN4CCCC4)n(C)c(=O)c3s2)cc1OC,20,39*,x,x,x,x,96*,73*
Cc1ccc(-c2nc3c(c(=O)[nH]c(=O)n3Cc3ccccc3)n2Cc2ccccc2)o1,10,38*,x,x,1,x,153*,133*
Cc1ccc(Nc2ccc(C(=O)O)cc2N)cc1,x,x,-15,-1,4,19,x,x
O=C(COC(=O)c1ccccc1NCCO)Nc1cccc(S(=O)(=O)NC2=NCCCCC2)c1,9,53*,5,-1,-8,4,-5,-7
COCCN(CC1CCCN(C2Cc3ccccc3C2)C1)C(=O)CCC(F)(F)F (stereo not given),-2,-1,1,-1,3,2,x,x
O=C(CSCc1nc2scc(-c3cccs3)c2c(=O)[nH]1)Nc1ccccn1,7,34*,-2,3,-2,-1,0,-5
